# In all, about 320,000 compounds went through this assay and about 7,600 (2.4%) were called active. About 3% were inconclusive and are not listed. The call rests on the fitted dose curve; in most records, active means well fitted activation curve with a large enough effect; inconclusive means small, poorly fitted or top-dose-only effect; inactive means no such curve, though single readings can be large or run the other way. The full list was thinned out, with actives kept by preference.
# Assay: qHTS Assay for NPC1 Promoter Activators; further: nearly all actives have a fitted effect of over 60% in size;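 on activation: reporter is driven by a mutant NPC1 promoter; % of control where 0% means no effect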
# Details: Huh7 NPC1 promoter luciferase reporter, 24 h; series mostly up to 9.22 µM; activation: at the top concentration
# Procedure, shortened: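 Stable NPC1-promoter luciferase Huh7 line; cpd (DMSO) 24 h, 37 °C, 5% CO2; Amplite luciferase reagent 10 min RT; luminescence readout. qHTS format.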
# Potency means the concentration at half of the fitted maximal effect.
SMILES,activation,Potency
COc1cc(/C=N\Nc2ccc([N+](=O)[O-])cn2)ccc1OCC(=O)O,1.45% (inactive),–
CCCCN(C(=O)C1=NN(c2cc(C)ccc2C)C(=O)CC1)c1c(N)n(CCC)c(=O)[nH]c1=O,-0.22% (inactive),–
Cc1ccc(Nc2nc(N3CCOCC3)nc(N3CCOCC3)n2)cc1Cl,-5.97% (inactive),–
COc1cc(-c2nnn(CC(=O)NCc3ccccc3)n2)cc(OC)c1OC,-7.25% (inactive),–
COc1cccc(OCCOc2cccc(/C=N/n3cnnc3)c2)c1,–,3.98 µM (active)
COc1ccc(NC(=O)Nc2cccc3cccnc23)cc1,16.2% (inactive),–
Cc1cccc(/C(N)=N/OC(=O)c2ccccc2Cl)c1,–,0.0891 µM (active)
Cc1ccc(OCC(=O)Nc2ccccc2C(=O)NC2CC2)cc1,0.788% (inactive),–
O=C(CSc1nc2ccccc2c(=O)n1CCCO)NC1CC1,-1.34% (inactive),–
O=C(NNC(=O)c1ccc(-n2cncn2)c([N+](=O)[O-])c1)c1ccccc1,0.697% (inactive),–
Cc1cccc(NC(=O)c2cccc(C(=O)Nc3cccc(C)c3C)n2)c1C,-3.28% (inactive),–
Cc1cc(C)cc(NC(=O)N2CCCCCCC2)c1,-2.27% (inactive),–
O=C(CCNC(=O)c1ccc([N+](=O)[O-])cc1)NC1CCCCC1,-0.237% (inactive),–
CN(C(=O)CSc1nnc(-c2ccc(C(C)(C)C)cc2)n1C)C1CCS(=O)(=O)C1 (centres undefined),1.03% (inactive),–
CCOCc1c(C(=O)N2CCN(Cc3ccc(Br)s3)CC2)oc2ccccc12,-2.8% (inactive),–
COCCn1c(C)cc(C(=O)CSc2nnc(C3CC3)n2C2CC2)c1C,-0.502% (inactive),–
Nc1c(C(=O)OCC(=O)Nc2ccc(OC(F)F)cc2)[nH]c(=O)[nH]c1=O,0.835% (inactive),–
Cc1nnc(SCc2nc3ccccc3nc2C)s1,0.203% (inactive),–
Cc1cc(N/C=C\C(=O)c2ccc(Cl)c(Cl)c2)no1,–,2.51 µM (active)
Cc1nc(-c2ccccc2)sc1C(=O)/C=C/N(C)C,–,2.82 µM (active)
CCC(=O)c1ccc(OCC(=O)N(CC)CC2COc3ccccc3O2)cc1 (centres undefined),2.33% (inactive),–
CC(=O)Nc1ccc(NC(=O)CSc2nnnn2C2CCCCC2)cc1,-0.375% (inactive),–
O=[N+]([O-])c1ccc2c(c1)Nc1nc3ccccc3nc1N2,-0.0231% (inactive),–
CCN(C(=O)COC(=O)Cc1c(F)cccc1Cl)c1c(N)n(Cc2ccccc2)c(=O)[nH]c1=O,-0.302% (inactive),–
O=[N+]([O-])c1ccc2nc(-c3ccccn3)[nH]c2c1,–,1.58 µM (active)
N#Cc1ccc(C2N=C(c3ccccc3)NO2)cc1 (centres undefined),–,1.26 µM (active)

SMILES,activation,Potency
Cc1ccc2cc(/C=N/Nc3ccc(C(=O)O)cc3)c(Cl)nc2c1,–,1.12 µM (active)
CC1CC(=O)Nc2ccccc2N1C(=O)COc1ccc2cc(Br)ccc2c1 (centres undefined),-2.87% (inactive),–
COc1ccc(S(=O)(=O)N2CCOCC2)cc1NC(=O)c1ccc(OCC(C)C)c(OC)c1,-2.86% (inactive),–
CCOc1ncccc1C(=O)OCC(=O)Nc1cccc(S(=O)(=O)N2CCCCCC2)c1,-0.375% (inactive),–
Cc1csc2nc(COC(=O)c3cccc(N(C)C)c3)cc(=O)n12,–,1.41 µM (active)
Cc1ccccc1-c1n[nH]c(=S)n1C,0.769% (inactive),–
COc1ccc(CCNC(=O)CSc2nnc(CNC(=O)c3cccs3)o2)cc1OC,3.82% (inactive),–
COc1ccc(CCCc2nnc(SCc3nc4ccccc4c(=O)[nH]3)n2C)cc1,-4.67% (inactive),–
CC1CCCC(C)N1C(=O)CSc1nnnn1C1CCCC1 (centres undefined),24.7% (inactive),–
COc1ccc2nc(SCc3ccccc3)nc(C)c2c1,–,3.16 µM (active)
CCCCCCCCC(=O)NCCOc1ccccc1,-1.35% (inactive),–
Cc1ccccc1N/N=C/c1ccc(N2CCOCC2)cc1,–,3.16 µM (active)
CSc1ncccc1C(=O)Nc1ccc2c(c1)OCO2,-0.125% (inactive),–
CCCCC(CC)C(=O)Nc1ccc(Cl)cn1 (centres undefined),0.296% (inactive),–
O=C(Nc1ccc(F)cc1)c1cc2c(s1)CCCC2,–,2.24 µM (active)
O=C(Nc1ccccc1)c1nnsc1S(=O)(=O)c1ccc(Cl)cc1,1.54% (inactive),–
COc1ccc2nc(NC(=O)[C@@H]3CCCN3C(=O)c3cccs3)sc2c1,8.01% (inactive),–
O=C(CCS(=O)(=O)Cc1ccccc1)Nc1ccc2c(c1)OCCO2,1.61% (inactive),–
Cc1nc(N)sc1N=Nc1c(C)n(C)n(-c2ccccc2)c1=O,0.337% (inactive),–
CC(=O)Nc1cccc(-c2cnc3ccccc3n2)c1,–,2.82 µM (active)
CC(=O)Nc1cccc(C(=O)OCC(=O)NCc2cc(C)c(O)c(C)c2)c1,11.4% (inactive),–
CCCn1c(CCNc2nc(-c3ccc(OC)cc3)cs2)nc2ccccc21,2.48% (inactive),–
COc1ccc(/C=N/OCC(=O)N(Cc2ccccc2)c2ccccc2C(=O)O)cc1,-3.19% (inactive),–
CCCc1cc(C(=O)Nc2ccc(C(=O)OC)cc2)cs1,4.68% (inactive),–
OCCCN1c2ccccc2Nc2nnc(-c3ccccc3)cc21,–,2.24 µM (active)
CCC(=O)N1CCCc2ccccc21,0.602% (inactive),–

SMILES,activation,Potency
COc1ccc(S(=O)(=O)N2CCN(CC(=O)N3c4ccccc4CC3C)CC2)cc1OC (centres undefined),-0.658% (inactive),–
O=C(Nc1ccccc1)Nc1nc2ccccc2s1,–,2.82 µM (active)
Cc1ccsc1C(=O)OCC(=O)Nc1cccc(F)c1,7.29% (inactive),–
CC(C)c1nc2cc(C(=O)NC(C)c3cnn(C)c3)ccc2o1 (centres undefined),-0.273% (inactive),–
COc1ccc2oc(=O)c(C(=O)N3CCCc4ccccc43)cc2c1,-5.28% (inactive),–
CCCn1nc(C(=O)OCc2nc(N)nc(Nc3ccccc3C)n2)c2ccccc2c1=O,-0.194% (inactive),–
O=c1ccc(S(=O)(=O)N2CCCC2)cn1Cc1nc(-c2ccccc2)no1,-1.51% (inactive),–
Cc1ccc(NC(=O)c2cc3ccccc3o2)cc1,–,3.16 µM (active)
O=C(N/N=C/c1cccc([N+](=O)[O-])c1)C1CC(=O)N(c2ccc(Br)cc2)C1 (centres undefined),-0.286% (inactive),–
COc1ccc(Oc2c(Cl)cnn(-c3ccccc3)c2=O)cc1,-8.11% (inactive),–
Cc1ncc(CC(=O)n2cc(C(=O)c3cc(Cl)ccc3O)cn2)s1,1.35% (inactive),–
O=C(CN1C(=O)CCS(=O)(=O)c2ccccc21)NCc1ccc(F)cc1,9.64% (inactive),–
N#CCCN(C(=O)COC(=O)C1CCN(c2ccc(C(F)(F)F)cn2)CC1)c1ccc(F)cc1,-1.26% (inactive),–
O=C(CNS(=O)(=O)c1ccc2ccccc2c1)Nc1ccc(F)c(F)c1F,-5.75% (inactive),–
CS(=O)(=O)N1CCN(C(=O)Cc2ccccc2)CC1,-1.21% (inactive),–
CCCC(=O)Nc1ccc2c(c1)nc(CCNC(=O)c1ccco1)n2C,1.18% (inactive),–
COc1cc(SC)ccc1C(=O)Nc1cc(C)ccn1,–,3.16 µM (active)
CC1(C)NC(=O)N(CC(=O)N2CCN(S(=O)(=O)c3ccccc3F)CC2)C1=O,-4.7% (inactive),–
CN(C)c1nnnn1-c1ccc(Cl)cc1,-5.32% (inactive),–
COc1ccc(-c2nnc(SC(C)C(=O)NC3CC3)o2)cc1 (centres undefined),-0.432% (inactive),–
CN1CCN(c2ccc(NC(=O)c3ccc4c(c3)OCCO4)cc2Cl)CC1,–,3.55 µM (active)
CCOc1ccc(S(=O)(=O)N2CCC(C(=O)NCC(=O)Nc3cccc(Cl)c3C)CC2)cc1,-2% (inactive),–
O=C(c1ccccc1)N1CCN(C(=O)N2CCCCC2)CC1,-4.14% (inactive),–
COc1ccc(Nc2ncc(F)c(N3CCOCC3)n2)cc1,–,1.26 µM (active)
OC(c1nc2ccccc2[nH]1)C(O)C(O)C(O)c1nc2ccccc2[nH]1 (centres undefined),0.601% (inactive),–
CN(c1ccccc1)S(=O)(=O)c1ccc(C(=O)NCCc2ccccc2)cc1,16.8% (inactive),–

SMILES,activation,Potency
CCOC(=O)N1CCC(NC(=O)CCc2ccccc2)CC1,-2.93% (inactive),–
Cc1cc(C(=O)OCC(=O)Nc2ccccc2Cl)c(C)o1,-3.16% (inactive),–
COc1ccc2c(c1OC)C(=O)N(c1ncn[nH]1)C2,2.43% (inactive),–
O=C(Nc1ccc(Br)cn1)c1ccc([N+](=O)[O-])o1,-17.1% (inactive),–
COc1ccc(CN2CCN(C(=O)c3cc(C4CC4)nn3-c3ccccc3)CC2)cc1F,1.51% (inactive),–
Cn1c(N)c(C(=O)COC(=O)/C=C/c2cccc(C(F)(F)F)c2)c(=O)n(C)c1=O,0.0298% (inactive),–
O=C(Nc1cccc([N+](=O)[O-])c1)c1ccc2c(c1)OCO2,23.5% (inactive),–
CN(CCOc1ccccc1)C(=O)c1cc(-c2ccco2)nc2ccccc12,0.0692% (inactive),–
O=C(Nc1cccc(S(=O)(=O)Nc2ccc(Cl)cc2)c1)c1ccc2c(c1)OCCO2,-14.5% (inactive),–
Fc1ccc2nc(N3CCCCC3)sc2c1,–,3.55 µM (active)
CC(C)Oc1ccc(C(=O)NCC(=O)Nc2ccc3c(c2)CCC3)cc1,-1.93% (inactive),–
O=C(N[C@@H](Cc1c[nH]c2ccccc12)C(=O)O)OCC1c2ccccc2-c2ccccc21,-7.22% (inactive),–
COc1ccc(C(CC(=O)c2ccccc2)S(=O)(=O)c2ccccc2)cc1 (centres undefined),–,3.55 µM (active)
COc1ccccc1-c1nnc(SCC(=O)N2CC(C)CC(C)C2)o1 (centres undefined),1.65% (inactive),–
CCC(=O)NC(=S)Nc1ccc(NC(=O)c2ccco2)c(Cl)c1,4.41% (inactive),–
O=C(Nc1ccccn1)C1CCN(S(=O)(=O)c2ccc3c(c2)OCCO3)CC1,14.3% (inactive),–
O=C(CN(c1cc(C(F)(F)F)ccc1Cl)S(=O)(=O)c1ccccc1)NCc1cccnc1,-7.53% (inactive),–
Cc1ccc(-c2cn(S(=O)(=O)c3cccc([N+](=O)[O-])c3)nc2N)cc1,-1.34% (inactive),–
CC(=O)c1ccc(N2CCN(C(=O)c3ccc(Cl)c(S(=O)(=O)NC4CC4)c3)CC2)c(F)c1,-2.68% (inactive),–
CN1CCN(S(=O)(=O)c2ccc(N3CCN(c4ccccc4O)CC3)c([N+](=O)[O-])c2)CC1,6.04% (inactive),–
CCCCc1ccc(NC(=S)NCCCN2CCOCC2)cc1,-3.36% (inactive),–
Cc1ccc2cc(/C=N/NC(=O)[C@@H]3CCCN3)c(Cl)nc2c1,0.836% (inactive),–
COc1ccc(C2Nc3ccccc3C(=O)N2Cc2ccccc2)cc1Cn1nnc2ccccc21 (centres undefined),-2.11% (inactive),–
CC(C)CC(=O)N/C(N)=N/c1nc2ccccc2s1,–,0.501 µM (active)
Cc1cc(/C=C(/C#N)C(=O)Nc2ccc(Cl)cc2)c(C)n1-c1cccnc1,11.6% (inactive),–
COc1cccc(CNC(=O)CN2C(=O)NC(Cc3ccccc3)(c3ccccc3)C2=O)c1 (centres undefined),-5.69% (inactive),–

# — PubChem BioAssay AID485313 (National Center for Advancing Translational Sciences (NCATS), 2010)
